Test results from PMC13541613, “GHT-SELEX demonstrates unexpectedly high intrinsic sequence specificity and complex DNA binding of many human transcription factors”.

Target: ZNF721 full-length (Homo sapiens, UniProt Q8TF20-2 1-923)
Assay: HT-SELEX; 20 mM HEPES pH 7, 140 mM KCl, 5 mM NaCl, 1 mM K2HPO4, 2 mM MgSO4, 100 uM EGTA, ZnSO4, 0.1% Tween20; room temperature, 1 h; high values mean tight binding
Conditions: protein: ivt; tags: eGFP (N-terminal); dsDNA, one strand shown
How it was run: (§1)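 A tagged transcription factor, either full-length or its DNA-binding-domain fragment, was made in HEK293 lysate or cell-free extract, immobilised on beads and incubated with a randomized 40-base DNA library for 1 h at room temperature in HEPES/KCl low-stringency buffer containing Tween20. Washed beads were heat-eluted, and the bound DNA was PCR-amplified over successive cycles and Illumina-sequenced at ~3 million 60 bp reads per sample. The binding signal is the relative k-mer count in selected reads, where a higher value means tighter binding.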

ZNF721 full-length, sequence (Q8TF20 other isoform, or with tags, fused parts or gaps): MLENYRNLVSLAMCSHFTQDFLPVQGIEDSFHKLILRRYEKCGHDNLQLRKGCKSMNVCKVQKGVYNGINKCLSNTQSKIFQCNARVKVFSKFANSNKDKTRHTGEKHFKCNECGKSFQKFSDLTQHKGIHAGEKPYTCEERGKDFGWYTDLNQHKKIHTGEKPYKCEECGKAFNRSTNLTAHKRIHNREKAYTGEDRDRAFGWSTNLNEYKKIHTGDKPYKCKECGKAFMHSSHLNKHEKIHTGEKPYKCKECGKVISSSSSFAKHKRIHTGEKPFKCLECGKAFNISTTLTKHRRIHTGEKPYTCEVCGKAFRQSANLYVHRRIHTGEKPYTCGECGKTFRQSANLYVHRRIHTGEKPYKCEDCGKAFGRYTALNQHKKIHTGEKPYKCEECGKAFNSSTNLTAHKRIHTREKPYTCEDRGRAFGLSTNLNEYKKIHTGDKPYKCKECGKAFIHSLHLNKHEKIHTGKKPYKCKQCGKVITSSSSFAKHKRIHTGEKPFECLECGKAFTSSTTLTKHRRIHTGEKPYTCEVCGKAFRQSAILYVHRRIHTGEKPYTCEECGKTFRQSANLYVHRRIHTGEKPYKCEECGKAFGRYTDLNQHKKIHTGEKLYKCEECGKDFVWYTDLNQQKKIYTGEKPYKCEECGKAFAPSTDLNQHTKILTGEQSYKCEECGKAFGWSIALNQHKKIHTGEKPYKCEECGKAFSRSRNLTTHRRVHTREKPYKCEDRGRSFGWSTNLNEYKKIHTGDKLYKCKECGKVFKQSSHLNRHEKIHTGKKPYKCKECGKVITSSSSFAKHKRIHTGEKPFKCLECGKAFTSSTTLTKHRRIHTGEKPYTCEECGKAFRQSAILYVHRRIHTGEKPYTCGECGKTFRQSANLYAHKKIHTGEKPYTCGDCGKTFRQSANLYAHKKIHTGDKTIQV

Going from CCCCCGCCGC to AAAAAGCTAT, the binding signal rises from 0.128 relative 10-mer count to 0.425 relative 10-mer count.

Going from ACACCCACCC to GCACCCACCC, the binding signal falls from 0.171 relative 10-mer count to 0.107 relative 10-mer count.

First: ATAGCTTCAT
Second: CCCACCCCCC
The binding signal of the first is lower: 0.118 relative 10-mer count for the first, 0.427 relative 10-mer count for the second.

Going from CCCCCTCCCG to CCACCCCCCA, the binding signal rises from 0.114 relative 10-mer count to 0.272 relative 10-mer count.

Compared with CCCCCCACGC, ACCGCCCACC is higher in binding signal: 0.139 relative 10-mer count for the first, 0.152 relative 10-mer count for the second.

Compared with ACCCTCCCCC, CCCCCGTCCC is lower in binding signal: 0.176 relative 10-mer count for the first, 0.173 relative 10-mer count for the second.

First: CACGCCACCC
Second: CACCATCCCC
The binding signal of the first is lower: 0.103 relative 10-mer count for the first, 0.118 relative 10-mer count for the second.

First: CCTCCCCCGC
Second: CACACCACCC
The binding signal of the first is lower: 0.131 relative 10-mer count for the first, 0.142 relative 10-mer count for the second.

Compared with CACCCCGCCC, CCCCAACCCA is lower in binding signal: 0.205 relative 10-mer count for the first, 0.13 relative 10-mer count for the second.

Compared with CCCCCTCACC, CGAAAAAAAG is higher in binding signal: 0.149 relative 10-mer count for the first, 0.159 relative 10-mer count for the second.

Going from CACCCCACAC to CCACCCCACG, the binding signal falls from 0.138 relative 10-mer count to 0.131 relative 10-mer count.

Going from CCGCCCTCCC to CCCCCACCGC, the binding signal rises from 0.148 relative 10-mer count to 0.192 relative 10-mer count.

Going from CCTCCCACCA to CACAAAAAAG, the binding signal falls from 0.115 relative 10-mer count to 0.102 relative 10-mer count.

Going from GCTTCATACA to CACCACCCCC, the binding signal rises from 0.231 relative 10-mer count to 0.276 relative 10-mer count.

Going from AAAGAAGCTA to ACCCCCAACC, the binding signal falls from 0.132 relative 10-mer count to 0.12 relative 10-mer count.

Going from AAAGCTGCAC to GCACCCCCAC, the binding signal falls from 0.11 relative 10-mer count to 0.107 relative 10-mer count.

First: AAAGCTATCC
Second: ACCCACCTCC
The binding signal of the first is higher: 0.165 relative 10-mer count for the first, 0.125 relative 10-mer count for the second.

Going from AGGGGGCGGG to ACCCCCCCAC, the binding signal rises from 0.128 relative 10-mer count to 0.169 relative 10-mer count.

First: CCCAAAAAAA
Second: CCCACCCCCA
The binding signal of the first is lower: 0.149 relative 10-mer count for the first, 0.28 relative 10-mer count for the second.

First: AACCACCCCC
Second: ACCCCACCTC
The binding signal of the first is higher: 0.106 relative 10-mer count for the first, 0.104 relative 10-mer count for the second.

Target: ZNF721 DBD1 (Homo sapiens, UniProt Q8TF20-2 29-461)
Assay: as above
Conditions: protein: ivt; tags: eGFP (N-terminal); dsDNA, one strand shown
How it was run: as §1

ZNF721 DBD1, sequence (Q8TF20 17-449): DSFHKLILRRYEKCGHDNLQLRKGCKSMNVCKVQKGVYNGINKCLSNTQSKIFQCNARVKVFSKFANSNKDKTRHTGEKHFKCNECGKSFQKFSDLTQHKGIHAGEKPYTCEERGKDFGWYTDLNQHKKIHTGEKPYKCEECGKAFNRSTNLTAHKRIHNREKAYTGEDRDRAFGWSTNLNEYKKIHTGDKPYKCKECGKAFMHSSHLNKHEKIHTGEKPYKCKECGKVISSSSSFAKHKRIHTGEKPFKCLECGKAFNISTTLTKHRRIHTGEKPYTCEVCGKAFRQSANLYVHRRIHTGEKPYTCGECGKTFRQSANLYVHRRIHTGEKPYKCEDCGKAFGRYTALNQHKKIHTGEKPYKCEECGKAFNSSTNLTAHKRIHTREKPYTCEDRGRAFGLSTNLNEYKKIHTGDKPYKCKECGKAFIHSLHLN

Compared with CCCCCGCCGC, AAAAAGCTAT is higher in binding signal: 0.00436 relative 10-mer count for the first, 0.225 relative 10-mer count for the second.

First: ACACCCACCC
Second: GCACCCACCC
The binding signal of the first is higher: 0.0105 relative 10-mer count for the first, 0.00523 relative 10-mer count for the second.

Going from ATAGCTTCAT to CCCACCCCCC, the binding signal falls from 0.158 relative 10-mer count to 0.0183 relative 10-mer count.

First: CCCCCTCCCG
Second: CCACCCCCCA
The binding signal of the first is lower: 0.00573 relative 10-mer count for the first, 0.0103 relative 10-mer count for the second.

Compared with CCCCCCACGC, ACCGCCCACC is higher in binding signal: 0.00404 relative 10-mer count for the first, 0.005 relative 10-mer count for the second.

Going from ACCCTCCCCC to CCCCCGTCCC, the binding signal falls from 0.00766 relative 10-mer count to 0.00642 relative 10-mer count.

Compared with CACGCCACCC, CACCATCCCC is higher in binding signal: 0.00344 relative 10-mer count for the first, 0.00468 relative 10-mer count for the second.

First: CCTCCCCCGC
Second: CACACCACCC
The binding signal of the first is higher: 0.00647 relative 10-mer count for the first, 0.00573 relative 10-mer count for the second.

Going from CACCCCGCCC to CCCCAACCCA, the binding signal falls from 0.00656 relative 10-mer count to 0.00482 relative 10-mer count.

Compared with CCCCCTCACC, CGAAAAAAAG is higher in binding signal: 0.00624 relative 10-mer count for the first, 0.0289 relative 10-mer count for the second.

Going from CACCCCACAC to CCACCCCACG, the binding signal falls from 0.0055 relative 10-mer count to 0.00495 relative 10-mer count.

First: CCGCCCTCCC
Second: CCCCCACCGC
The binding signal of the first is lower: 0.00642 relative 10-mer count for the first, 0.00936 relative 10-mer count for the second.

Compared with CCTCCCACCA, CACAAAAAAG is higher in binding signal: 0.00784 relative 10-mer count for the first, 0.00853 relative 10-mer count for the second.

Compared with GCTTCATACA, CACCACCCCC is lower in binding signal: 0.318 relative 10-mer count for the first, 0.0117 relative 10-mer count for the second.

Compared with AAAGAAGCTA, ACCCCCAACC is lower in binding signal: 0.109 relative 10-mer count for the first, 0.00468 relative 10-mer count for the second.

Compared with AAAGCTGCAC, GCACCCCCAC is lower in binding signal: 0.0548 relative 10-mer count for the first, 0.00523 relative 10-mer count for the second.

First: AAAGCTATCC
Second: ACCCACCTCC
The binding signal of the first is higher: 0.0786 relative 10-mer count for the first, 0.00505 relative 10-mer count for the second.

Going from AGGGGGCGGG to ACCCCCCCAC, the binding signal rises from 0.00463 relative 10-mer count to 0.00697 relative 10-mer count.

First: CCCAAAAAAA
Second: CCCACCCCCA
The binding signal of the first is lower: 0.0067 relative 10-mer count for the first, 0.0118 relative 10-mer count for the second.

Going from AACCACCCCC to ACCCCACCTC, the binding signal rises from 0.00303 relative 10-mer count to 0.00527 relative 10-mer count.

Target: ZNF721 DBD2 (Homo sapiens, UniProt Q8TF20-2 395-923)
Assay: as above
Conditions: protein: ivt; tags: eGFP (N-terminal); dsDNA, one strand shown
How it was run: as §1

ZNF721 DBD2, sequence (Q8TF20 383-911): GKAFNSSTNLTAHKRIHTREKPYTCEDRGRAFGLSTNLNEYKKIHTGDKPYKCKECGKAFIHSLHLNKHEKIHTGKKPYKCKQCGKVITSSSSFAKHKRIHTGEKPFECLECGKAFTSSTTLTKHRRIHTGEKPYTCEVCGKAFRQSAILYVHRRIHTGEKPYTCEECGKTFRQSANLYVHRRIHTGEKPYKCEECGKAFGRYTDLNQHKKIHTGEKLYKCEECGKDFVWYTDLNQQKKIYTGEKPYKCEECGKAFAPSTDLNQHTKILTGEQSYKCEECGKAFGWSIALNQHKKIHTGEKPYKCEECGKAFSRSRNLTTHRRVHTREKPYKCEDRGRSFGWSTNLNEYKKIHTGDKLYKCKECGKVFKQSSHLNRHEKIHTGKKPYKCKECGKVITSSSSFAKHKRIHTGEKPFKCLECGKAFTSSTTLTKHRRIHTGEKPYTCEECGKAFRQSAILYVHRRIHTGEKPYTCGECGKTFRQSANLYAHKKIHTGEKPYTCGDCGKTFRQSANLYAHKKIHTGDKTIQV

First: CCCCCGCCGC
Second: AAAAAGCTAT
The binding signal of the first is lower: 0.00168 relative 10-mer count for the first, 0.00192 relative 10-mer count for the second.

Compared with ACACCCACCC, GCACCCACCC is higher in binding signal: 0.00336 relative 10-mer count for the first, 0.00479 relative 10-mer count for the second.

Compared with ATAGCTTCAT, CCCACCCCCC is higher in binding signal: 0.00288 relative 10-mer count for the first, 0.00384 relative 10-mer count for the second.

First: CCCCCTCCCG
Second: CCACCCCCCA
The binding signal of the first is lower: 0.00336 relative 10-mer count for the first, 0.00443 relative 10-mer count for the second.

First: CCCCCCACGC
Second: ACCGCCCACC
The binding signal of the first is higher: 0.00324 relative 10-mer count for the first, 0.00204 relative 10-mer count for the second.

Compared with ACCCTCCCCC, CCCCCGTCCC is lower in binding signal: 0.00575 relative 10-mer count for the first, 0.00252 relative 10-mer count for the second.

First: CACGCCACCC
Second: CACCATCCCC
The binding signal of the first is higher: 0.00587 relative 10-mer count for the first, 0.003 relative 10-mer count for the second.

First: CCTCCCCCGC
Second: CACACCACCC
The binding signal of the first is lower: 0.00348 relative 10-mer count for the first, 0.00527 relative 10-mer count for the second.

First: CACCCCGCCC
Second: CCCCAACCCA
The binding signal of the first is lower: 0.003 relative 10-mer count for the first, 0.00384 relative 10-mer count for the second.

First: CCCCCTCACC
Second: CGAAAAAAAG
The binding signal of the first is lower: 0.00372 relative 10-mer count for the first, 0.0578 relative 10-mer count for the second.

Compared with CACCCCACAC, CCACCCCACG is lower in binding signal: 0.00875 relative 10-mer count for the first, 0.00491 relative 10-mer count for the second.

Compared with CCGCCCTCCC, CCCCCACCGC is higher in binding signal: 0.00252 relative 10-mer count for the first, 0.00479 relative 10-mer count for the second.

Going from CCTCCCACCA to CACAAAAAAG, the binding signal rises from 0.00491 relative 10-mer count to 0.0405 relative 10-mer count.

Going from GCTTCATACA to CACCACCCCC, the binding signal rises from 0.0018 relative 10-mer count to 0.0024 relative 10-mer count.

Going from AAAGAAGCTA to ACCCCCAACC, the binding signal rises from 0.00132 relative 10-mer count to 0.00479 relative 10-mer count.

Going from AAAGCTGCAC to GCACCCCCAC, the binding signal rises from 0.0024 relative 10-mer count to 0.0174 relative 10-mer count.

First: AAAGCTATCC
Second: ACCCACCTCC
The binding signal of the first is lower: 0.00156 relative 10-mer count for the first, 0.00527 relative 10-mer count for the second.

First: AGGGGGCGGG
Second: ACCCCCCCAC
The binding signal of the first is lower: 0.0012 relative 10-mer count for the first, 0.00695 relative 10-mer count for the second.

Compared with CCCAAAAAAA, CCCACCCCCA is lower in binding signal: 0.0681 relative 10-mer count for the first, 0.00647 relative 10-mer count for the second.

First: AACCACCCCC
Second: ACCCCACCTC
The binding signal of the first is higher: 0.00276 relative 10-mer count for the first, 0.0024 relative 10-mer count for the second.
